Screening data: PubChem BioAssay, National Center for Advancing Translational Sciences (NCATS)
Pf growth 48h = inhibits P. falciparum growth in the first generation, 48 h. P. falciparum luciferase growth in erythrocytes, 48 h. Potency, µM (highest dose often 28.7 µM), most hits filed as inhibitors. hit rate 5.9% among 310,000
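Here the parasites carry a stable luciferase gene and grow inside erythrocytes in Albumax-based RPMI medium with compound for one erythrocytic cycle. Activity is scored as loss of luminescent signal.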
Vaccinia Venus = vaccinia inhibition (Venus reporter). Vaccinia virus Venus reporter expression, fluorescence. Potency, µM (doses to about 36.5 µM), hits mostly inhibitors. hit rate 0.46% among 330,000; calls by dose curve; tested in A549 cells; note: nearly all actives have a fitted effect of over 30% in size
Pf growth 96h = P. falciparum growth inhibition at 96 hours; hit rate 6.9% among 320,000; Potency, µM (top dose mostly 28.7 µM), most hits filed as inhibitors; P. falciparum luciferase reporter growth, 96 h
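Plates of compound plus infected erythrocytes (2% hematocrit, 0.05% parasitemia final) incubate 96 hours, 37 C, 5% CO2. Detection reagent added; reduced luminescence from the parasites' luciferase reporter flags inhibition.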
HCV inhibitor = inhibitors of hepatitis C virus infection. Huh7.5.1 HCVcc-Cre infection, luciferase reporter, 44 h. Potency, µM (highest dose often 41.8 µM), actives largely listed as inhibitors. hit rate 3.4% among 340,000
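Seed cells (1,000/well) for 4 h; treat with compound and infect with HCVcc-Cre, moi about 0.5. Incubate 44 h, then detect luciferase activity.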
Vaccinia mCherry = inhibitors of vaccinia virus infection (mCherry reporter signal). hit rate 0.63% among 310,000. Potency, µM (highest dose often 36.5 µM), hits mostly inhibitors. Vaccinia virus mCherry reporter infection, fluorescence. AID 720579; calls by dose curve; tested in A549 cells; note: nearly all actives have a fitted effect of over 35% in size
NS1 inh = inhibitors of influenza NS1 protein function; hit rate 0.4% among 270,000; Potency, µM (series often up to 46.1 µM); AID 2326; calls by dose curve; note: actives are rising curves; nearly all actives have a fitted effect of over 50% in size
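S. cerevisiae expressing influenza A NS1, grown in glucose, washed, then diluted 1:100 into pH 6.0 -URA galactose medium with 23 nl compound. Growth recovery read as OD600; NS1-free strain serves as control.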
Numbers stand for hits; i = inactive; ? = inconclusive; nt = not tested or not shown; [ ] = another dose, or the depositor's remark. Rows were chosen to be rich in hits. Some 11% of all compounds tested hit in one or more screens of this group. Unless noted, calls come from the whole dose curve; as a rule, active = well fitted inhibition curve with a large enough effect; inconclusive = small, poorly fitted or top-dose-only effect, or another doubt; inactive = no such curve, though single readings can be large or run the other way.

SMILES	Pf growth 48h	Vaccinia Venus	Pf growth 96h	HCV inhibitor	Vaccinia mCherry	NS1 inh
C=C(C)COc1ccc2c3c(c(=O)oc2c1OCC(=C)C)CCC3	i	i	?	i	i	i
CCCOc1ccc(N2C(=O)CC(N(CCc3ccc(OC)c(OC)c3)C(=S)Nc3ccccc3)C2=O)cc1 (stereo not drawn)	2.1µM	?	?	i	i	?
CC(C)C[C@H](NC(=O)c1[nH]cnc1C(=O)N[C@@H](C)c1ccccc1)C(=O)OCc1ccccc1	8.3µM	?	5.9µM	?	i	i
O=C(Nc1cccc(O)c1)c1cccc(S(=O)(=O)Nc2cccc(O)c2)c1	i	i	1.9µM	i	i	i
COc1ccc2c(c1)N(C(=O)CN1C(=O)C3CCCCC3C1=O)C(C)(C)C=C2C (stereo not drawn)	11.7µM	i	i	i	i	i
COc1ccccc1OCc1cc(C(=O)N2CCCC(OCc3cccnc3)C2)no1 (stereo not drawn)	i	i	12µM	i	i	i
COc1cc(NC(=O)c2ccccc2[N+](=O)[O-])ccc1NC(=O)C(C)C	i	i	9.3µM	i	i	i
O=[N+]([O-])c1ccc(/C=N/Nc2ncccc2[N+](=O)[O-])s1	nt	i[7.34 µM]	nt	i	?	nt
CCCCCNC(=O)c1ccc2c(=O)n(CCOC)c(=O)[nH]c2c1	nt	i	nt	i	i	i
CCc1ccc(N2CSC3=C(C#N)C(c4cccs4)CC(=O)N3C2)cc1 (stereo not drawn)	i	nt	nt	?	nt	i
COc1ccccc1Oc1ccc(N/C=C/C(=O)c2ccc(C)o2)cc1	i[5.75 µM]	i	i	22µM	?	nt
COc1ccccc1CN1CC(C(=O)N(C)CCc2nc3ccc(F)cc3[nH]2)CCC1=O (stereo not drawn)	i	nt	10µM	i	nt	i
COc1ccc(N=c2oc3cc(O)ccc3cc2C(=O)NCC2CCCO2)cc1 (stereo not drawn)	?	nt	?	i	nt	i
Cc1ccccc1-c1noc(-c2ccc(O)cc2)n1	i	i	i	14µM	i	i
O=[N+]([O-])c1ccc(Oc2ccc(/C=N/O)cc2)nc1	i	i	i	i	?	i
CC(C)COc1ccc(C(=O)Nc2sc3c(c2C(=O)O)CC(C)(C)OC3)cc1	i	i	i	10µM	?	i
CCC(C)(c1nnnn1-c1c(C)cccc1C)N(N=O)c1cccc(C(F)(F)F)c1 (stereo not drawn)	11.7µM	i	?	i	i	i
CCOCCn1c(=NC(=O)c2ccc(S(=O)(=O)N3CCOCC3)cc2)sc2cc(S(N)(=O)=O)ccc21	15µM	i	6.6µM	22µM	i	i
CC(C)C(=O)NNC(=O)CSc1nc(C2CCCCC2)nc2ccccc12	i	i	1.5µM	i	i	i
Cc1ccc(NC(=O)CCn2nc(C)cc2C)c(C)c1	i	i	11.7µM	?	nt	i
CCc1ccc(N(C2C=CS(=O)(=O)C2)S(=O)(=O)c2ccc(C)cc2)cc1 (stereo not drawn)	i	nt	i	i	nt	i
COc1cc(NC(=O)c2ccc3c(c2)OCCO3)ccc1NC(=O)c1ccco1	i	i	2.33µM	i	i	i
CCN1C(=O)S/C(=C/c2ccc(Sc3nc4ccccc4[nH]3)o2)C1=O	i	i	9.3µM	?	i	i
O=C(Nc1ccccc1-c1ccccc1NC(=O)c1ccco1)c1ccco1	10.4µM	?	?	i	nt	i
COc1ccc(S(=O)(=O)N2CCc3ccccc3C2)cc1	i	i	i	i	i	i
SMILES	Pf growth 48h	Vaccinia Venus	Pf growth 96h	HCV inhibitor	Vaccinia mCherry	NS1 inh
CC(=O)O[C@H]1CCC2C3CCC4=CC(=O)CCC4=C3C=C[C@@]21C (stereo partly drawn)	i	i	i	i	i	i
CC(C(=O)Nc1ccccc1F)N1CCN(S(=O)(=O)c2ccc(C(F)(F)F)cc2)CC1 (stereo not drawn)	?	i	i	i	i	nt
Cc1noc(C)c1COc1cccc(C(=O)NC(C)(C)C)c1	i	nt	i	i	nt	i
CC1(C)OC1COc1c2ccoc2cc2oc(=O)ccc12 (stereo not drawn)	i	nt	0.37µM	i	nt	i
COc1ccc(-c2cc(C(F)(F)F)nc(SCCC(=O)Nc3ccccc3F)n2)cc1	nt	i	nt	nt	i	nt
COc1ccc(N/C=C/C(=O)c2sc(-c3ccccc3)nc2C)cc1	i	?	i	10µM	?	i
CCOc1ccc(C(=O)Nc2nc(C)c(C(=O)OC)s2)cc1	i	i	i	17.8µM	i	i
COCCNC(=O)C(c1ccc(Cl)cc1)N(Cc1ccco1)C(=O)CCC(=O)Nc1ccccn1 (stereo not drawn)	i	i	13.1µM	i	i	i
CC(C)(C)N=Cc1cc(-c2ccccc2)sc1O	nt	i	?	10µM	i	i
CCOc1ccc(C2=NNC(c3cccs3)=Nc3ccc(OC)cc32)cc1OCC	12µM	i	i	?	i	i
CN(CC(=O)Nc1c(Cl)cccc1Cl)C(=O)c1n[nH]c2ccccc12	i	i	i	i[8.37 µM]	i	nt
CCN(CC)c1ccc(S(=O)(=O)N2CCOCC2)cc1NC(=O)CN1CCN(Cc2ccccc2)CC1	?	nt	10µM	?	nt	i
CCOc1cc(CNc2ccc(CNc3ncn[nH]3)cc2)ccc1OCc1ccccc1	?	i	13.1µM	?	i	i
COc1ccc(N2CCN(C(c3ccccc3OC)c3nnnn3C3CCCC3)CC2)cc1 (stereo not drawn)	15µM	i	nt	?	nt	i
C=CCn1cnc2c(nnn2-c2ccc(C)c(Cl)c2)c1=O	i	i	i	?	i	i
S=C(Nc1ccc2c(c1)OCO2)NC1CCN(Cc2ccccc2)CC1	nt	nt	i	?	nt	i
CCOC(=O)C(C)C(C)=O (stereo not drawn)	i	?	?	i	0.316µM	nt
c1ccc(-c2nc(-c3cccs3)[nH]c2-c2ccccc2)cc1	i	nt	i	?	nt	i
O=C(C1=C[C@H](C2CCCCC2)C[C@H](OCc2ccc(CO)cc2)O1)N1CCN(Cc2ccc3c(c2)OCO3)CC1	?	i	10µM	i[8.37 µM]	?	i
CC(C)CC(N)c1csc(NC(=O)Nc2ccccc2C(C)(C)C)n1 (stereo not drawn)	nt	i	nt	nt	i	nt
Cc1cc(-n2c(SCC(=O)NCCC3=CCCCC3)nc3n[nH]c(C)c3c2=N)ccc1Cl	?	nt	4.7µM	?	nt	i
CC(=O)c1ccc(NC(=O)C(Cc2ccccc2)NC(=O)c2ccco2)cc1 (stereo not drawn)	?	i	?	i	i	i
Cc1c(C)n(C)c2ccc(C(=O)N3CCN(c4ccccn4)CC3)cc12	10µM	nt	i	?	nt	i
CCN(CC)C(=O)Oc1c(Cl)cc(Cl)c2cccnc12	i	i	i	i	?	i
CCCc1cc(C(=O)NNC(=S)Nc2cccc(C)c2)cs1	i	i	i	i	i	i
Cc1cc(C(=O)C(C(c2ccccc2)N2CCOCC2)N2CCOCC2)ccc1Cl (stereo not drawn)	nt	i	nt	i	i	nt
COc1cc(SC)ccc1C(=O)Nc1ccc(Cl)cn1	i	i	?	i	i	i
O=C(Nc1ccc2c(c1)OCO2)c1ccc2c(c1)OCO2	i	i	i	i	i	i
